Most compounds without a hit are left out; they make up all but 5.5% or so of the library.
Gal4-VP16 FLuc = VP16 counterscreen qHTS for inhibitors of ROR gamma transcriptional activity. Drosophila S2 Gal4-VP16 UAS-luciferase, luminescence, 20 h. hit rate 3.5% among 310,000. Potency, µM (top dose mostly 53.6 µM), hits mostly inhibitors;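 further: Gal4-VP16 expression switched on by copper sulfate through the metallothionein promoter; nearly all actives have a fitted effect of over 50% in size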
CtBP-E1A inh = qHTS Assay for Inhibitors of the CtBP/E1A Interaction. AlphaScreen GST-E1A/His-CtBP binding, 1536-well; active compounds read low. activity change, % (concentration not given with the values). hit rate 0.49% among 340,000. AID 651724, 2012; in the data active means activity change below about -65%; inconclusive means mostly about -30% to -63%
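In 5 uL wells, 23 nL compound meets equimolar GST-E1A and His-CtBP (5X stock 125 nM each) for 2 h, 37 °C. Beads (5X, 50 ug/mL) then 1 h, 37 °C, dark.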
CBFb RUNX1 block = qHTS Assay for Compounds Blocking the Interaction Between CBF-beta and RUNX1 for the Treatment of Acute Myeloid Leukemia | 230,000 tested, under 10 active | Potency, µM (highest dose often 59.8 µM), usual class: inhibitors | AlphaScreen CBFb-His/RUNX1-biotin binding, biochemical | Runt-related transcription factor 1 (Homo sapiens) + Core-binding factor subunit beta … | AID 1477, 2009
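Room-temperature protein-protein interaction test with 30 nM each of His-tagged CBF-beta and biotinylated RUNX1, 15 min with compound, then 90 min with nickel plus streptavidin beads. Signal read in AlphaScreen mode.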
RORg inh = qHTS for inhibitors of ROR gamma transcriptional activity; AID 2551, 2010; hit rate 5.4% among 310,000; Potency, µM (doses to about 53.6 µM), usual class: inhibitors; Drosophila S2 Gal4-RORgamma UAS-luciferase reporter, 20 h; further: nearly all actives have a fitted effect of over 60% in size
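A Gal4/UAS one-hybrid system in insect cells: metallothionein-promoter Gal4–ROR gamma fusion plus Photinus luciferase reporter. Copper sulfate 700 uM final, 20 hr ambient incubation, luminescent detection after 10 min with reagent.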
MBNL1 CUG block = qHTS Assay for Inhibitors of MBNL1-poly(CUG) RNA binding; hit rate 0.036% among 280,000; AID 2675, 2010; Muscleblind-like protein 1 (Homo sapiens), Q9NR56; TR-FRET MBNL1-His/biotin-(CUG)12 binding, 665/545 ratio; Potency, µM (highest dose often 57.5 µM), actives largely listed as inhibitors; active means well fitted inhibition curve with a large enough effect in the signal ratio, with a control signal flat, not every such curve was filed as active; inconclusive means small, poorly fitted or top-dose-only effect, or effect the other way, or a change in a side signal; inactive means no such curve, though single readings can be large or run the other way; the % refers to the signal ratio
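Compound titration spanned 92 nM–58 uM against the MBNL1-His/biotin-(CUG)12 complex. After 60 min at room temperature with 5 nM streptavidin-XL665 and 0.055 ng/ul terbium anti-His, ratiometric 665/545 nm emission (Ex 340 nm) normalized to controls.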
Six1-Eya2 blk = qHTS Assay for Inhibitors of the Six1/Eya2 Interaction. Homeobox protein SIX1 (Homo sapiens) + Protein phosphatase EYA2 (Homo sapiens), …. AlphaScreen GST-Six1/His-Eya2 binding, biochemical; active compounds read low. activity change, % (no concentration beside the values). hit rate 0.56% among 360,000; in the data active means activity change below about -65%; inconclusive means mostly about -30% to -63%
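GST-Six1 + His-Eya2 (5X stock: 250/500 nM); Tris pH 8.0, 300 mM NaCl, 0.05% BSA, 0.02% Tween 20; GSH donor/Ni acceptor beads; 1 h 37 °C dark; AlphaScreen readout.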
A number is an active result; . = inactive; ? = inconclusive; / = not tested or not shown; [ ] = another dose, or the depositor's remark. Unless noted, the call rests on the fitted dose curve; in most records, active means well fitted curve in the direction sought with a large enough effect; inconclusive means small, poorly fitted or top-dose-only effect, or another doubt; inactive means no such curve, though single readings can be large; an effect the other way counts as inactive or inconclusive.

SMILES | Gal4-VP16 FLuc | CtBP-E1A inh | CBFb RUNX1 block | RORg inh | MBNL1 CUG block | Six1-Eya2 blk
O=C(COC(=O)CCc1ccc(S(=O)(=O)N2CCOCC2)cc1)Nc1ccccc1[N+](=O)[O-] | / | . | / | / | / | .
Cc1ccc(/C=N/n2c(-c3cccnc3)n[nH]c2=S)o1 | . | . | . | . | ? | .
CC(=O)Nc1ccc(OCCOc2ccc(/C=C3\C(=N)N4N=C(C(C)C)SC4=NC3=O)cc2)cc1 | . | / | / | . | . | .
COc1ccc(C2=NC(c3ccccc3)CO2)cc1 (configuration not stated) | 13µM | / | . | 10µM | . | /
CNS(=O)(=O)c1cc(C(=O)NCc2ccco2)ccc1Cl | . | . | . | . | . | -69.0
Cc1ccc(C2(C)NC(=O)N(CC(=O)NNC(=O)c3ccccc3F)C2=O)cc1 (configuration not stated) | / | . | / | / | / | .
CCC(CC)c1nnc(NC(=O)C2COc3ccccc3O2)s1 (configuration not stated) | . | . | . | 10µM | . | .
CCc1nc2ccc(C(=O)N3CCN(C(=O)c4ccco4)CC3)cn2c1N(C)C(=O)C1CCCCC1 | / | . | / | / | / | .
CC1(C)CC(=O)C=C(NC2=CC3OC(c4ccccc4)OCC3OC2=O)C1 (configuration not stated) | 11µM | . | . | ? | .[11.5 µM] | .
O=C(N/N=C\c1cccc([N+](=O)[O-])c1O)C1COc2ccccc2O1 (configuration not stated) | 2µM | -96 | / | 1.8µM | ? | -88
N#Cc1ccccc1NC(=O)CN1C(=O)NC(Cc2c[nH]c3ccccc23)C1=O (configuration not stated) | / | . | / | / | / | .
CC(=O)NCCNc1ncnc2ccc(-c3c(C)noc3C)cc12 | ? | / | / | 11µM | / | /
COc1ccc(CNc2ncncc2-c2cccc(NS(C)(=O)=O)c2)c(OC)c1 | . | / | / | ? | / | /
O=C(Nc1nnc(-c2cccs2)o1)c1cccc(Oc2ccccc2)c1 | 0.56µM | . | . | 0.28µM | . | .
COc1ccccc1-c1nnc(NC(=O)C(C)SC2=NCCS2)s1 (configuration not stated) | ? | . | . | 13µM | . | .
O=C(CCc1nnc2ccc(NCc3ccco3)nn12)Nc1ccc(F)cc1F | . | / | / | . | . | .
CCOC(=O)c1ccc(NC(=O)c2nc[nH]c2C(=O)N(C)Cc2ccccc2)cc1 | ? | / | . | 10µM | . | .
Oc1ccc(Cl)cc1C1=NNC(c2ccc(Cl)cc2)C1 (configuration not stated) | 16µM | . | . | 8.9µM | . | .
CCc1ccc(NC(=O)COc2ccc(/C=C(/C#N)c3nc4ccccc4[nH]3)cc2OC)cc1 | 3.2µM | . | . | 2.8µM | . | .
Cc1ccnc(NC(=O)c2cc3ccccc3oc2=O)c1 | . | . | . | . | ? | .
COc1ccc(C(=O)CNc2ccccc2Br)cc1 | ? | . | / | 1.8µM | . | .
COCc1nc2ccccc2n1Cc1cccc(C)c1 | . | . | . | 13µM | . | .
CS(=O)(=O)N1CCN(c2ccccc2NC(=S)NC(=O)c2ccco2)CC1 | / | . | / | / | / | .
COc1ccc(Br)cc1/C=N/NC(=O)CNC(=O)c1cccnc1 | . | ? | . | . | ? | ?
CCCn1nnc(NC(=O)c2ccc3ccccc3c2)n1 | .[10 µM] | . | . | . | ? | .
SMILES | Gal4-VP16 FLuc | CtBP-E1A inh | CBFb RUNX1 block | RORg inh | MBNL1 CUG block | Six1-Eya2 blk
S=C(NCc1ccccn1)Nc1ccc(Cl)c(Cl)c1 | 5.01µM | . | . | 2.51µM | . | .
O=C(O)CCC(=O)NNC(=O)c1ccc([N+](=O)[O-])cc1 | . | . | . | . | ? | .
COc1ccc(/C=C2\SC(=S)N(CCCC(=O)Nc3cc(C)on3)C2=O)cc1OC | 5.01µM | . | / | 2µM | . | .
O=C1NC(c2cccc3ccccc23)Nc2ccccc21 (configuration not stated) | / | . | / | / | / | .
Fc1cccc2sc(Nc3nc4cc5c(cc4s3)OCCO5)nc12 | 11µM | . | . | 5.6µM | / | .
COc1ccc(-n2c(COc3ccccc3)nnc2SCC(N)=O)cc1 | . | . | . | . | . | .
COC(=O)N/N=C\c1c(C)[nH]n(-c2ccccc2)c1=O | ? | . | . | 11.2µM | . | .
COc1cccc(C(NC(C)=O)c2nc(-c3ccc(F)cc3OC)cs2)c1 (configuration not stated) | / | . | / | / | / | .

Source: PubChem BioAssay (National Center for Advancing Translational Sciences (NCATS))
